SMILES strings stand for the structures. Among all 410,000 compounds or so, about 7,200 (1.8%) were called active. Not shown: some 7% with an inconclusive outcome. Shown is part of a subset that was picked to be rich in actives. A call without a number means that no potency is given here. Unmarked numbers belong to inactive results. Calls come from the whole dose curve; as a rule, active = well fitted activation curve with a large enough effect; inconclusive = small, poorly fitted or top-dose-only effect, or another doubt; inactive = no such curve, though single readings can be large or run the other way.
Potency is the fitted concentration of half-maximal effect.

The assay is described as follows: qHTS of TDP-43 Inhibitors. Note: nearly all actives have a fitted effect of over 50% in size. To be noted: TDP-43 expressing yeast growth rescue, BacTiter-Glo, 24 h; series mostly up to 46.1 µM. Put shortly: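 Yeast expressing TDP-43 (pregrown in raffinose, seeded at OD600=0.02 in galactose medium) exposed to compounds 24 hr at 30 deg C. Growth read by BacTiter-Glo luminescence; rescue of toxicity appears as increased signal.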
For `Cc1ccc(CN2C(=O)SC(Nc3ccccc3)C2=O)cc1` (stereo not given), the Potency entry was “inactive”.

Take `O=C(O)c1cc([N+](=O)[O-])c(Nc2cccc3ccccc23)c([N+](=O)[O-])c1`: the Potency is 11.2 µM (active).

Turning to `CN(C(=O)c1ccccc1)c1nccnc1C#N`, the Potency entry is “inactive”.

For `CCOc1ccc(-c2nonc2NC(=O)c2oc3ccc(CC)cc3c2C)cc1`, the Potency entry was “inactive”.

As for `Cc1cccc(Oc2c([N+](=O)[O-])c(=O)n(C)c3ccccc23)c1`, the Potency is 11.2 µM (active).

As for `COC(=O)C1=CN(c2ccc(F)c(F)c2)C=C(C(=O)OC)C1c1ccc([N+](=O)[O-])cc1`, the Potency entry was “inactive”.

For the molecule `Cc1cc(C)nc(-n2ncc3c2CC(c2ccc(C(C)C)cc2)CC3=O)n1` (stereo not given), the Potency is 28.2 µM (active).

For `COc1ccc(C2CC(=O)Nc3c2c(=O)nc2c(C)cccn32)cc1OC` (stereo not given), the growth rescue (activation) was 25.6% [at 9.22 µM].

As for `O=C(COC(=O)CSc1nnc(-c2ccc(Cl)cc2)o1)Nc1cc(Cl)cc(Cl)c1`, the Potency result is “inactive”.

`Cc1cccn2c(=O)c3cc(C(=O)NC(C)c4ccccc4)c(=N)n(CCCO)c3nc12` (stereo not given): the Potency entry is “inactive”.

Turning to `CCC(C)c1ccc2oc(-c3ccc(NC(=O)c4cc5ccccc5o4)cc3)nc2c1` (stereo not given), the Potency entry is “inactive”.

Turning to `CCOC(=O)C1CCN(c2ncnc3c2c(-c2ccccc2)cn3-c2ccc(C)cc2)CC1`, the Potency result is “inactive”.

Consider `CCOC(=O)c1ccc(NC(=O)CCS(=O)(=O)c2ccc3c(c2)oc(=O)n3C)cc1`, for which the Potency entry is “inactive”.

On to `Cc1ccccc1CNC(=O)CSc1nnc(C)c2c(C)n(-c3ccccc3)nc12`, for which the Potency entry was “inactive”.

As to `Cc1cn(C)c(CC(=O)NCc2ccccc2)c1C(=O)O`, the Potency result is “inactive”.

On to `Cc1c(NS(=O)(=O)c2ccc(Cl)cc2)c(=O)n(-c2ccccc2)n1C`, for which the Potency result was “inactive”.

Turning to `CCCCCCCCCCCCN1C(=O)CSC1c1cccnc1` (stereo not given), the Potency is 20 µM (active).

In the case of `O=C(COc1ccc2ccccc2c1)N1CCN(C(=O)c2cccs2)CC1`, the Potency result is “inactive”.

For `CCc1cc2c(NC(Cc3ccccc3)C(=O)O)ncnc2s1` (stereo not given), the Potency entry was “inactive”.

Regarding `CCC(Sc1nnc(-c2ccc(OC)cc2)c(-c2ccc(OC)cc2)n1)C(=O)NC1CCCCC1` (stereo not given), the Potency result was “inactive”.

With `COc1ccc(OC)c(NC(=O)CSC2=Nc3ccccc3C3=NC(CC(=O)NCCc4ccccc4)C(=O)N23)c1` (stereo not given), the Potency result was “inactive”.

For `Cc1ccc(NC(=O)Cc2ccc(NC(=O)N3CCCCc4ccccc43)cc2)cc1`, the Potency entry is “inactive”.

As for `CCc1ccccc1NC(=O)c1cnn(-c2ccc(F)cc2)c1C1CCNCC1`, the Potency entry is “inactive”.

With `COc1ccc(S(=O)(=O)N2CCOCC2)c(C)c1C`, the Potency result is “inactive”.

Take `O=c1cc(-c2ccccc2)n2c(SCc3ccccc3)nnc2[nH]1`: the Potency result was “inactive”.

As for `COc1ccc(NC(=O)CN(C)C(=O)c2ccc(NC3CC3)c([N+](=O)[O-])c2)cc1`, the Potency entry is “inactive”.

Turning to `COc1ccc(CC(=O)Nc2ccc(-c3nc4ccccc4s3)c(C)c2)cc1`, the Potency entry was “inactive”.

As to `O=C(Nc1ccc(-c2nc3cc(NC(=O)c4ccccc4Cl)ccc3o2)cc1)c1ccccc1Cl`, the Potency entry is “inactive”.

Take `Cc1cccc2c(=O)cc(CSc3ccccc3NC(=O)C(C)C)[nH]c12`: the Potency entry is “inactive”.

With `CC(C)OC(=O)c1ccc(COc2ccc3ccc(=O)oc3c2)o1`, the Potency was 11.2 µM (active).

With `CCC(=O)N1CCc2cc(CNC(=O)Nc3ccccc3Cl)ccc21`, the Potency entry is “inactive”.

Turning to `COc1cccc(CNC(=O)C2CCN(S(=O)(=O)c3ccc4c(ccn4C)c3)CC2)c1`, the Potency entry is “inactive”.

As for `CCCn1c2ccccc2c2cnn(CC(=O)NCC3CCN(Cc4ccc(C)cc4)CC3)c(=O)c21`, the Potency entry was “inactive”.

Take `N#Cc1ccccc1Cn1cnc2nc3c(cc2c1=O)CCCC3`: the Potency entry is “inactive”.

Consider `CCCC(=O)Nc1ccc2oc(-c3ccc(O)c(Br)c3)nc2c1`, for which the Potency result is “inactive”.

In the case of `CSCc1cc(N(C)C)nc(SCc2ccc(Cl)cc2Cl)n1`, the Potency entry is “inactive”.

Turning to `Cc1ccc(C(=O)Nc2ccccc2F)cc1S(=O)(=O)N1CCOCC1`, the Potency entry is “inactive”.

As for `Cc1nc(NC(=O)c2ccc3c(c2)OCCO3)ccc1Br`, the Potency is 12.6 µM (active).

In the case of `O=C(CSc1nccn1-c1ccc(F)cc1)Nc1cccc2ccccc12`, the Potency was 17.8 µM (active).

Turning to `CC(C)(C)OC(=O)N1CCC(c2c(C(=O)N3CCc4ccccc4C3)cnn2-c2ccc(F)cc2)CC1`, the Potency result was “inactive”.

For the molecule `O=C(Nc1nnc(S(=O)(=O)N2CCCc3ccccc32)s1)c1cccc(F)c1`, the Potency result was “inactive”.

`Cc1cc(O)cc(O)c1C(=O)Cc1cnn(-c2ccccc2)c1`: the Potency was 8.91 µM (active).

Turning to `Cc1nc2ccccc2c(-c2ccccc2)c1C(=O)c1ccccc1`, the Potency is 22.4 µM (active).

As for `Cc1ccc2onc(CC(=O)N3CCN(c4ccc(Cl)cc4)CC3)c2c1`, the Potency was 20 µM (active).

Take `O=C(CSc1nnc(-c2cccs2)n1Cc1ccccc1)N1CCc2ccccc2C1`: the Potency entry was “inactive”.

Take `CCn1c(COc2ccccc2)nnc1SCC(=O)Nc1ccc2c(c1)OCCO2`: the Potency entry is “inactive”.

In the case of `CC(=O)c1cccc(Nc2ccc3cc(S(=O)(=O)N4CCC(C)CC4)ccc3n2)c1`, the Potency result is “inactive”.

Regarding `CCc1ccccc1NC(=O)c1cc(-c2ccc3c(c2)OCO3)on1`, the Potency entry was “inactive”.

For the molecule `O=C(O)/C=C/c1ccc2c(c1)OCCO2`, the Potency was 15.8 µM (active).

As for `CCCC(=O)N1CCC1(C)C(=O)NS(=O)(=O)c1ccc(Cl)cc1` (stereo not given), the Potency result is “inactive”.

For the molecule `COc1ccc(-c2onc(C)c2C)cc1S(=O)(=O)NCCc1ccccc1`, the Potency is 15.8 µM (active).

As to `Cc1ccccc1CNC(=O)c1ccc(NC(=O)N2CCCCc3ccccc32)cc1`, the Potency result was “inactive”.

As for `Cn1c(=O)c(C(=O)Nc2ncccn2)c(O)c2ccccc21`, the Potency result was “inactive”.

`CC(=O)Nc1ccc(NC(=O)CCCc2nc(-c3ccc(C(C)(C)C)cc3)no2)cc1`: the Potency result was “inactive”.

For the molecule `CCOCc1nnc(NC(=O)CCC2CCCCC2)s1`, the Potency entry was “inactive”.

Consider `COc1ccc2c(c1)C=C(C(=O)NCc1cc(Br)ccc1OC)CO2`, for which the growth rescue (activation) is 5.98% [at 9.22 µM].

For `Cc1ccc(NC(=O)CSc2nnc3[nH]c(=O)cc(C)n23)cc1Cl`, the Potency entry was “inactive”.

`COc1ccc(-n2c(C)csc2=S)cc1`: the Potency entry is “inactive”.

Regarding `Cc1nnc(SCc2cc(=O)c3cc(F)ccc3[nH]2)n1C`, the Potency entry is “inactive”.

For `CC(C)c1ccc(C2CC(=O)N3CN(C4CCCCC4)CSC3=C2C#N)cc1` (stereo not given), the Potency entry was “inactive”.

Take `COc1ccc(NC(=O)C2Cc3c(-c4ccc(Cl)cc4)ccnc3O2)cc1` (stereo not given): the Potency is 14.1 µM (active).

As to `CC(=O)Nc1cccc(-c2cc(NC(C)=O)c3ncc(-c4ccccc4)n3c2)c1`, the Potency result was “inactive”.

Regarding `O=C(NC1CC(=O)N(c2ccc(Cl)cc2)C1)C1CCCC1` (stereo not given), the Potency result was “inactive”.

For the molecule `Cc1ccc(Cl)cc1N1CCN(S(=O)(=O)c2cc3[nH]c(=O)c(=O)[nH]c3cc2C)CC1`, the Potency result was “inactive”.

As to `COc1cc(C(=O)Nc2ccc(OCc3cc(=O)n4ccc(C)cc4n3)cc2)cc(OC)c1OC`, the Potency result is “inactive”.
